Of roughly 8,800 targets only a part is listed; those with a hit were picked by preference. About 0.5% of all pairs of compound and target were hits. A number with no mark means an inactive call.
Key:
Experiment in all cases: log2 fold change, soluble protein after heating vs DMSO (PISA); higher = thermal stabilisation; K562 lysate, 10 uM; active = over 0.2 and 3.5 SD of the protein, either way, in both replicates (recomputed)
vemurafenib = compound: CCCS(=O)(=O)Nc1ccc(F)c(C(=O)c2c[nH]c3ncc(-c4ccc(Cl)cc4)cc23)c1F [vemurafenib]
Outline: (§1)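 K562 pellets were dounce-homogenised in PBS pH 7.4 containing 1 mM MgCl2, and the crude extract, at 1 mg/mL protein, was exposed to 10 μM compound for 30 min. Aliquots were heated for 3 min across 48°C-58°C, pooled, brought to 0.5% NP-40 at 4°C and spun at 21,000xg for 90 min, with the supernatant taken as soluble protein. TMTpro 16plex LC-MS/MS with equalised channel sums quantified that protein. Values are log-two fold changes in thermal stability relative to solvent controls, taken from duplicates.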

[1] = compound: CCCS(=O)(=O)Nc1ccc(F)c(C(=O)c2c[nH]c3ncc(Cl)cc23)c1F
Outline: as §1

barasertib = compound: CCN(CCCOc1ccc2c(Nc3cc(CC(=O)Nc4cccc(F)c4)[nH]n3)ncnc2c1)CCOP(=O)(O)O [barasertib]
Outline: as §1

[2] = compound: CC[C@@H]1C(=O)N(C)c2cnc(Nc3ccc(C(=O)NC4CCN(C)CC4)cc3OC)nc2N1C1CCCC1
Outline: as §1

volasertib = compound: CC[C@@H]1C(=O)N(C)c2cnc(Nc3ccc(C(=O)N[C@H]4CC[C@H](N5CCN(CC6CC6)CC5)CC4)cc3OC)nc2N1C(C)C [volasertib]
Outline: as §1

[3] = compound: CCn1c(C(=O)N(C2CC2)C2CC2)cc2c3c(ncn3C)c(Nc3cc(C)n(C)n3)nc21
Outline: as §1

[4] = compound: CCn1cc(-c2ccnc3[nH]c(-c4cccc(CN(C)C)c4)cc23)c(-c2ccc(NC(=O)N(C)C)cc2)n1
Outline: as §1

[5] = compound: CN1CCC(CNc2ccc3ncc(-c4cccc(OC(F)(F)F)c4)n3n2)CC1
Outline: as §1

saracatinib = compound: CN1CCN(CCOc2cc(OC3CCOCC3)c3c(Nc4c(Cl)ccc5c4OCO5)ncnc3c2)CC1 [saracatinib]
Outline: as §1

sotrastaurin = compound: CN1CCN(c2nc(C3=C(c4c[nH]c5ccccc45)C(=O)NC3=O)c3ccccc3n2)CC1 [sotrastaurin]
Outline: as §1

alvocidib = compound: CN1CC[C@H](c2c(O)cc(O)c3c(=O)cc(-c4ccccc4Cl)oc23)[C@H](O)C1 [alvocidib]
Outline: as §1

Tubastatin A = compound: CN1CCc2c(c3ccccc3n2Cc2ccc(C(=O)NO)cc2)C1 [Tubastatin A]
Outline: as §1

[6] = compound: CNC(=O)C1=CC=CC=C1NC2=NC(=NC=C2Cl)NC3=C(C=C(C=C3)N4CCOCC4)OC
Outline: as §1

defactinib = compound: CNC(=O)c1ccc(Nc2ncc(C(F)(F)F)c(NCc3nccnc3N(C)S(C)(=O)=O)n2)cc1 [defactinib]
Outline: as §1

[7] = compound: CNc1nc(-c2ccc3c(N)n[nH]c3c2)cc(N2C[C@@H](C(=O)NC3CCCCC3)CC[C@H]2C)n1
Outline: as §1

encorafenib = compound: COC(=O)N[C@@H](C)CNc1nccc(-c2cn(C(C)C)nc2-c2cc(Cl)cc(NS(C)(=O)=O)c2F)n1 [encorafenib]
Outline: as §1

[8] = compound: COC(=O)[C@H](CCSC)NC(=O)C1=C(C=C(C=C1)NC[C@H](CS)N)C2=CC=CC=C2
Outline: as §1

alisertib = compound: COc1cc(Nc2ncc3c(n2)-c2ccc(Cl)cc2C(c2c(F)cccc2OC)=NC3)ccc1C(=O)O [alisertib]
Outline: as §1

[9] = compound: COc1cc2nc(-c3cc(F)ccc3O)nc(N[C@@H]3CNC[C@H]3C(C)(C)O)c2cc1OC
Outline: as §1

gefitinib = compound: COc1cc2ncnc(Nc3ccc(F)c(Cl)c3)c2cc1OCCCN1CCOCC1 [gefitinib]
Outline: as §1

Chain of UniProt P49356 (P49356 whole entry, looked up): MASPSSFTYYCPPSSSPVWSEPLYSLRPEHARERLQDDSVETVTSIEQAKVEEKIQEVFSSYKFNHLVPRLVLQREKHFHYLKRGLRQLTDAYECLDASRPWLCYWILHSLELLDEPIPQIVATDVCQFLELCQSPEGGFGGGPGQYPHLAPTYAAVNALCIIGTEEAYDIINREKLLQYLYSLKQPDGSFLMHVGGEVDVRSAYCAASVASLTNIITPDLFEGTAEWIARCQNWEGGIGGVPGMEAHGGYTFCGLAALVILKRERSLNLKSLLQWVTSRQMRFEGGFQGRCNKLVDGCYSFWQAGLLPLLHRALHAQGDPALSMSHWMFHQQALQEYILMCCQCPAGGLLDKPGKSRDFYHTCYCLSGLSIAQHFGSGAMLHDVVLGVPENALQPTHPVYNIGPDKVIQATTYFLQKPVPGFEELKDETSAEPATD
Chain of UniProt Q13144 (Q13144 whole entry, looked up): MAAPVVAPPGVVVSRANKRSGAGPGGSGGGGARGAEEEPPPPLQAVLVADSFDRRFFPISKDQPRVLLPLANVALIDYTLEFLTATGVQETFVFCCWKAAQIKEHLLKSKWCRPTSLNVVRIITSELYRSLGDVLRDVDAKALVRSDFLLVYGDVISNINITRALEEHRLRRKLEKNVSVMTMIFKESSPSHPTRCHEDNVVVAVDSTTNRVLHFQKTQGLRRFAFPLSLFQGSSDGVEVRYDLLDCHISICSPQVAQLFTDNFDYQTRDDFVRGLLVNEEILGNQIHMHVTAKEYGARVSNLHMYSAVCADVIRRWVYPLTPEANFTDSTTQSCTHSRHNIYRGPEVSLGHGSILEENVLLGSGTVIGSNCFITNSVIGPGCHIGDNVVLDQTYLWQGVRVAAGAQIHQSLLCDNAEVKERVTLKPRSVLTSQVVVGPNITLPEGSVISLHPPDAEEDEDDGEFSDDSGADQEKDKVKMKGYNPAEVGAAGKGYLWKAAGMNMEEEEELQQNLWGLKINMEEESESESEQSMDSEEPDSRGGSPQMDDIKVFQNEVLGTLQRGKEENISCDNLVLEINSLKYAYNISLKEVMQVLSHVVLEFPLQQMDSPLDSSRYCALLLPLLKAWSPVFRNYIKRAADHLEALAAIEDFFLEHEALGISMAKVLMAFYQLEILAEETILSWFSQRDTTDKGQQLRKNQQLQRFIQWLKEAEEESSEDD
Chain of UniProt O00471 (O00471 whole entry, looked up): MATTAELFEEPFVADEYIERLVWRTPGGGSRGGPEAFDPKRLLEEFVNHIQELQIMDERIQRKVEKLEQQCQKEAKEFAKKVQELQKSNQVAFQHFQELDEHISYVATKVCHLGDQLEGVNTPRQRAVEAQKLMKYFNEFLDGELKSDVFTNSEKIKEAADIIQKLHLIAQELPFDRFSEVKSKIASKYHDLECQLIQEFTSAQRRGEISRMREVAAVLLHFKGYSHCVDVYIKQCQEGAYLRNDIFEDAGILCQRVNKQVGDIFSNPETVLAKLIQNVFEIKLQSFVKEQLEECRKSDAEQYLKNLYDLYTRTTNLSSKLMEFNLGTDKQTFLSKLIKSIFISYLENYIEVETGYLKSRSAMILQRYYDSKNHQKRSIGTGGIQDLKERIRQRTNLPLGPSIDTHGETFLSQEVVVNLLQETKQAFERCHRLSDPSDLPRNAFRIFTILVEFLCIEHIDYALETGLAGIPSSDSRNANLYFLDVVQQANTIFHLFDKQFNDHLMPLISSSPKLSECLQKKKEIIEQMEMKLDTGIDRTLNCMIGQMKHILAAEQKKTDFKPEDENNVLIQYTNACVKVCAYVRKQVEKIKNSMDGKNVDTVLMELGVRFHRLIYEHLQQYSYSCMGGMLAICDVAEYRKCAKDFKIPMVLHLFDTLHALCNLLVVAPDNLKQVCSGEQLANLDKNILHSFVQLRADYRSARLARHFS
Chain of UniProt Q92616 (Q92616 whole entry, looked up): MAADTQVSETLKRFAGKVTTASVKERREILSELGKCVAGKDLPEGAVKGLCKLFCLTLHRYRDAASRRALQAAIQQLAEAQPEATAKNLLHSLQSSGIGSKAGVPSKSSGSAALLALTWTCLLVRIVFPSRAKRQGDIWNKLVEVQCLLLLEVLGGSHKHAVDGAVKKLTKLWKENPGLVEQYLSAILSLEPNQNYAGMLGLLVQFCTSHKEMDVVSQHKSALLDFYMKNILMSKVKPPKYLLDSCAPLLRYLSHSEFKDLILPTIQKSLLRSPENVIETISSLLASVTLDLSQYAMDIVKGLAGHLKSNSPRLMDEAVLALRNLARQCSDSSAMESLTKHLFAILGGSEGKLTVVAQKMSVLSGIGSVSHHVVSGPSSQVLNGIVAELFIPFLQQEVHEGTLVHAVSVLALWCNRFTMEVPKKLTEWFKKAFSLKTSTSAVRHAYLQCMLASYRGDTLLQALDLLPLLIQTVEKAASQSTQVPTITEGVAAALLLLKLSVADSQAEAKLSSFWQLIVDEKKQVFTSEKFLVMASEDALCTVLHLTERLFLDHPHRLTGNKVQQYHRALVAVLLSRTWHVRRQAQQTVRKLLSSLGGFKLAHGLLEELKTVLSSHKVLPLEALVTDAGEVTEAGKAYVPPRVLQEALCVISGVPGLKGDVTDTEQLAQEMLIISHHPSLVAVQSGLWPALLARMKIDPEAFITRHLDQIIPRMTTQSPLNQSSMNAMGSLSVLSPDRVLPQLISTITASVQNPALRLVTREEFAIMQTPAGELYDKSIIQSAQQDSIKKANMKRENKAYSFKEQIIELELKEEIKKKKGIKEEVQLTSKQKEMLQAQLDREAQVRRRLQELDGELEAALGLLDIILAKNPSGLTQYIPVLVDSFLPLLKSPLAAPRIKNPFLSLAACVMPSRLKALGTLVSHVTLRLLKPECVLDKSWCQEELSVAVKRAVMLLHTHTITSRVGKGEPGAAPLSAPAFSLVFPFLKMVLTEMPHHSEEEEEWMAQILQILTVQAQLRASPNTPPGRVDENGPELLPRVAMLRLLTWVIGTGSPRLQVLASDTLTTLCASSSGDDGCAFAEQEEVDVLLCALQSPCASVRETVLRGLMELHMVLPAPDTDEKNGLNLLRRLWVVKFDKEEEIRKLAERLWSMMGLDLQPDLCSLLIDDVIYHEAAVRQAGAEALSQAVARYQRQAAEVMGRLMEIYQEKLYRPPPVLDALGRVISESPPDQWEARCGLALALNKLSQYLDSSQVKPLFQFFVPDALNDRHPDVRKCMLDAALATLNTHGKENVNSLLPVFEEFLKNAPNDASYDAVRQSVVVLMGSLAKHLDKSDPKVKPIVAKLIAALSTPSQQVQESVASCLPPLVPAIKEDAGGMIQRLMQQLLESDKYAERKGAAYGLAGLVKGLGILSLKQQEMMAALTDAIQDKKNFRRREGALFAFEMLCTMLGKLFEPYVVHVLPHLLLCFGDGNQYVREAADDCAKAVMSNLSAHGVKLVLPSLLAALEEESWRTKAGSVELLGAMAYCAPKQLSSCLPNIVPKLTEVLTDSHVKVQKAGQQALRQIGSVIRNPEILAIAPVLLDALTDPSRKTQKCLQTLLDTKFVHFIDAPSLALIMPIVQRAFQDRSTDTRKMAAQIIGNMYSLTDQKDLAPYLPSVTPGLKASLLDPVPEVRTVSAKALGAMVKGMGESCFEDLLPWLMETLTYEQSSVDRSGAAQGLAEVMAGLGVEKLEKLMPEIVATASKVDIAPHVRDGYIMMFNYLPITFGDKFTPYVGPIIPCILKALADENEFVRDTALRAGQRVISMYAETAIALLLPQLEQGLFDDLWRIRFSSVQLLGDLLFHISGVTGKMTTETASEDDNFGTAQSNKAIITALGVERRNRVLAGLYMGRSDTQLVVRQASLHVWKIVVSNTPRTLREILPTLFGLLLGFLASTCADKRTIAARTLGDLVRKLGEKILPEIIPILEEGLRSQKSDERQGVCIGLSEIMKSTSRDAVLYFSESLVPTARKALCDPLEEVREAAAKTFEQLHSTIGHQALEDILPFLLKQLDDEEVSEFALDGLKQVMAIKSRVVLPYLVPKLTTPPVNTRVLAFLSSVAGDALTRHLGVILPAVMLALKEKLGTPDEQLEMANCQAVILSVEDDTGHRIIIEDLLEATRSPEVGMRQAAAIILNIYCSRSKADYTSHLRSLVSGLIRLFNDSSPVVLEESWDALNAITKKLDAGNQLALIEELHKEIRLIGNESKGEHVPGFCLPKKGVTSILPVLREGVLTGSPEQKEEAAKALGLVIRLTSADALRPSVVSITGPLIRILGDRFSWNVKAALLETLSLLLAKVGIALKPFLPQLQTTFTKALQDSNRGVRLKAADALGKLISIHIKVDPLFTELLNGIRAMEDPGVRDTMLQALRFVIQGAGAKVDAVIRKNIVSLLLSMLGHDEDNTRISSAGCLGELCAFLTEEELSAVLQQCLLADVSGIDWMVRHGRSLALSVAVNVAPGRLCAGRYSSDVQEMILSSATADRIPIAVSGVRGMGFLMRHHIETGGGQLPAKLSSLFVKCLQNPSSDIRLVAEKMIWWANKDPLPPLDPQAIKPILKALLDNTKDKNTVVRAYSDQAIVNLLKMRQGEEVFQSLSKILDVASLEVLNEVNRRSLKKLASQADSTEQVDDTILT
Chain of UniProt A6NHQ2 (A6NHQ2 whole entry, looked up): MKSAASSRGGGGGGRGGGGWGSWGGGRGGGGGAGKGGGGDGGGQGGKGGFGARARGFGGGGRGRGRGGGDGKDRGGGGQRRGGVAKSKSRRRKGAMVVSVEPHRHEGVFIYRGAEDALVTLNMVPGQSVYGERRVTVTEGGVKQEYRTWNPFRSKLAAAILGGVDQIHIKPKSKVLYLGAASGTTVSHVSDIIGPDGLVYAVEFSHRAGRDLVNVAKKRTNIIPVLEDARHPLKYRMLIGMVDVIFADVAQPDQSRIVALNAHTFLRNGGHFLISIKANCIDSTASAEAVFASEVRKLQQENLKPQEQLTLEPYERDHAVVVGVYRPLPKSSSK
Chain of UniProt O43768 (O43768 whole entry, looked up): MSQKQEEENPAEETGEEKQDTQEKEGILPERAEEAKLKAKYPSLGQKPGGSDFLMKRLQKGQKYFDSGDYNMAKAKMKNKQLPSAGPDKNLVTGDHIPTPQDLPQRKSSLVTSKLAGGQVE

| Target | log2 fold change (vemurafenib) | log2 fold change [1] | log2 fold change (barasertib) | log2 fold change [2] | log2 fold change (volasertib) | log2 fold change [3] | log2 fold change [4] | log2 fold change [5] | log2 fold change (saracatinib) | log2 fold change (sotrastaurin) | log2 fold change (alvocidib) | log2 fold change (Tubastatin A) | log2 fold change [6] | log2 fold change (defactinib) | log2 fold change [7] | log2 fold change (encorafenib) | log2 fold change [8] | log2 fold change (alisertib) | log2 fold change [9] | log2 fold change (gefitinib) |
| --- | --- | --- | --- | --- | --- | --- | --- | --- | --- | --- | --- | --- | --- | --- | --- | --- | --- | --- | --- | --- |
| DTWD1 (UniProt Q8N5C7) | 0.028 | 0.018 | -0.005 | 0.024 | -0.036 | 0.016 | -0.026 | -0.032 | -0.033 | 0.019 | 0.041 | -0.028 | 0.011 | -0.032 | 0.01 | -0.044 | -0.046 | 0 | 0.005 | -0.006 |
| EPHX2 (UniProt P34913) | -0.026 | -0.01 | -0.026 | 0.016 | 0.041 | -0.004 | -0.044 | 0.119 | -0.018 | 0.06 | -0.018 | 0.183 | -0.023 | -0.002 | 0.123 | -0.02 | -0.058 | -0.045 | -0.007 | -0.002 |
| FXR1 (UniProt P51114) | -0.047 | 0.009 | 0.01 | -0.036 | -0.022 | 0.018 | -0.107 | 0.012 | -0.036 | -0.011 | -0.028 | -0.176 | 0.02 | -0.043 | -0.039 | 0.057 | 0.035 | -0.012 | 0.012 | -0.022 |
| GALK1 isoform 2 (UniProt P51570) | 0.024 | 0.01 | 0.031 | 0.003 | -0.054 | -0.009 | 0.085 | -0.055 | -0.011 | 0.031 | 0.035 | -0.132 | -0.005 | -0.002 | 0 | 0.02 | -0.171 | 0.054 | -0.016 | 0.034 |
| EXOC5 (UniProt O00471) | 0.033 | 0.03 | 0.044 | -0.036 | -0.081 | 0.02 | 0.068 | -0.115 | 0.044 | 0.022 | 0.004 | -0.064 | -0.011 | 0.007 | -0.07 | 0.029 | -0.102 | 0.029 | -0.025 | 0.002 |
| GATAD2A isoform 3 (UniProt Q86YP4) | -0.014 | 0.019 | 0.008 | 0.012 | -0.014 | -0.004 | -0.058 | 0.022 | 0.022 | -0.002 | -0.028 | -0.045 | 0.015 | 0 | 0.025 | 0.005 | 0.072 | 0.006 | 0.01 | -0.023 |
| FNTB (UniProt P49356) | 0.055 | -0.009 | -0.036 | 0.285 (active) | 0.005 | 0.037 | -0.036 | 0.016 | 0.016 | 0.042 | -0.003 | 0.048 | -0.019 | 0.026 | -0.056 | -0.046 | 0.131 | -0.034 | -0.007 | -0.031 |
| GCN1 (UniProt Q92616) | 0.025 | 0.004 | 0.061 | -0.107 | -0.084 | 0.082 | -0.05 | -0.07 | 0.015 | -0.006 | 0.036 | -0.181 | 0.001 | 0.037 | -0.023 | 0.014 | 0.147 | 0.023 | 0.006 | -0.004 |
| EP400 isoform 5 (UniProt Q96L91) | -0.021 | -0.007 | -0.015 | 0.044 | -0.042 | -0.023 | -0.007 | 0.011 | 0.01 | -0.012 | 0.015 | -0.022 | 0.037 | 0.01 | 0.035 | -0.028 | 0.068 | 0.004 | 0.023 | -0.055 |
| FBXO30 (UniProt Q8TB52) | -0.065 | 0.02 | 0.015 | -0.026 | -0.042 | 0.009 | 0.208 | -0.115 | -0.015 | -0.013 | 0.066 | -0.106 | 0.03 | 0.042 | -0.091 | 0.036 | 0.1 | -0.014 | -0.006 | 0.029 |
| ESYT2 (UniProt H7BXI1) | -0.047 | -0.044 | 0.046 | -0.065 | -0.036 | -0.009 | 0.037 | -0.068 | 0.033 | -0.003 | 0.02 | 0.038 | -0.02 | 0.001 | -0.072 | 0.053 | -0.1 | -0.003 | 0.029 | -0.006 |
| EXOC3 (UniProt O60645) | 0.049 | 0.021 | 0.02 | -0.081 | -0.086 | 0.045 | -0.057 | -0.001 | 0.004 | 0.03 | 0.011 | -0.063 | 0.009 | 0.031 | -0.037 | 0.001 | 0.07 | 0.032 | -0.023 | -0.001 |
| FBLL1 (UniProt A6NHQ2) | 0.081 | 0.019 | 0.107 | 0.003 | -0.041 | -0.014 | -0.307 (active) | 0.046 | -0.075 | 0.056 | -0.009 | -0.049 | -0.036 | 0.047 | 0.081 | 0.042 | 0.056 | 0.012 | 0.005 | 0.035 |
| ERCC4 (UniProt Q92889) | 0.071 | 0.01 | 0.163 | 0.144 | -0.006 | 0.004 | -0.078 | 0.114 | 0.016 | 0.047 | -0.268 | -0.021 | 0.058 | 0.101 | -0.029 | -0.065 | -0.001 | 0.047 | 0.024 | 0.044 |
| EIF2B5 (UniProt Q13144) | -0.007 | 0.019 | 0.013 | -0.012 | -0.027 | 0.021 | -0.065 | -0.057 | 0.009 | 0.038 | 0.03 | -0.06 | 0.04 | 0.022 | 0.023 | -0.009 | 0.046 | -0.004 | 0.005 | -0.016 |
| ENSA isoform 3 (UniProt O43768) | -0.034 | -0.016 | -0.052 | 0.049 | 0.025 | 0.033 | 0.212 | -0.058 | -0.021 | -0.007 | 0.015 | -0.038 | -0.012 | 0.03 | -0.027 | -0.024 | -0.053 | -0.014 | 0.001 | 0.001 |

— the supplement of paper PMC10849652
